Tg IFNy HTS: T. gondii growth inhibition with IFN-gamma, primary screen, cell-based. Toxoplasma gondii growth in IFN-gamma-treated host cells; stronger effect = lower value. activity change, negative = inhibition, % (concentration not given with the values). 69,000 compounds, 3.8% hits. AID 1259416, 2018; in the data active = activity change below about -70%, passing the limit was not always enough;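 note: host cells are HeLa cells infected with Toxoplasma gondii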
Active calls of the source: *; ! = not active in a repeat. This is one part of a sample in which hits are shown more often than they occur.

Results for Cc1oc(-c2ccc(C(=O)NCc3ccccc3Cl)cc2)nc1CN1CCc2ccccc21 ?
Tg IFNy HTS: -49

What do the screens show for `CS(=O)(=O)n1nc(-c2cccnc2)nc1NCc1ccc(Cl)cc1`?
Tg IFNy HTS: 3

Results for C#CCOC(=O)Nc1cnc(OCC)c(C(F)(F)F)c1 ?
Tg IFNy HTS: -75*

What do the screens show for `O=C(c1cccc2[nH]ccc12)N1CCCC1c1nc(-c2cccc(Cl)c2)no1` (centres undefined)?
Tg IFNy HTS: -23

Results for CC(C)Oc1ccc(CNC(=O)c2nc(N3CCOCC3)c3ccccc3n2)cc1 ?
Tg IFNy HTS: -79*

What do the screens show for `COc1ccccc1N(Cc1nc(-c2ccccc2)oc1C)S(=O)(=O)c1ccccc1`?
Tg IFNy HTS: -45

Results for COc1cccc2c1C(=O)c1c(O)c3c(c(O)c1C2=O)C[C@@](O)(C(=O)CO)C[C@@H]3OC1C[C@H](N)[C@H](O)[C@H](C)O1 (some centres undefined) ?
Tg IFNy HTS: -90*

Results for Cc1oc(-c2ccccc2)nc1CN1C(=O)CSc2ccc(S(=O)(=O)N3CCOCC3)cc21 ?
Tg IFNy HTS: -44

Results for Cn1cccc1C(=O)N1CC[C@H]2[C@@H]1CCN2S(C)(=O)=O ?
Tg IFNy HTS: -41

How did Cc1[nH]c2ccccc2c1CCNCc1ccc(/C=C/C(=O)NO)cc1 do in these assays?
Tg IFNy HTS: -82*!

Results for C[C@@H]1CN([C@@H](C)CO)C(=O)Cc2cc(NC(=O)C3CCCCC3)ccc2O[C@H]1CN(C)Cc1ccc(Cl)c(Cl)c1 ?
Tg IFNy HTS: -33

What do the screens show for `CCc1ccc(C2c3[nH]c4ccccc4c3CCN2C(=O)CSC)cc1` (centres undefined)?
Tg IFNy HTS: 1

Results for Cc1ccc(S(=O)(=O)N(C)c2cncc(C(=O)N3CCC(Cc4ccccc4)CC3)c2)cc1 ?
Tg IFNy HTS: -96*

How did COc1ccc(NC(=O)c2nnn(Cc3nc(-c4cccc(OC)c4OC)oc3C)c2C)cc1Cl do in these assays?
Tg IFNy HTS: 32

Results for CC(=O)N1CCC2(CC1)OC(=O)C(C)=C2C(=O)N1CCc2ccccc2C1 ?
Tg IFNy HTS: 75

Results for O=C(O)COc1cccc2c1CCCC2 ?
Tg IFNy HTS: 99

Results for O=c1c(C(c2cccnc2)c2c(O)nc3n(c2=O)CCS3)c(O)nc2n1CCS2 ?
Tg IFNy HTS: 13

What do the screens show for `Cc1ccc(C(=O)N2CCN(S(=O)(=O)c3cn(C)nc3-c3ccncc3)CC2)cc1`?
Tg IFNy HTS: 1

What do the screens show for `COc1ccc(-c2nc(CSc3nc4c(=O)[nH]cnc4n3-c3ccc(C)cc3)c(C)o2)c(OC)c1`?
Tg IFNy HTS: 54

How did CCOC(=O)c1c(NC(=S)NC(=O)c2ccccc2)sc(C)c1C do in these assays?
Tg IFNy HTS: -73*

What do the screens show for `CCOc1cccc(C2c3[nH]c4ccccc4c3CCN2C(=O)c2cc(OC)c(OC)c(OC)c2)c1` (centres undefined)?
Tg IFNy HTS: -52

Results for COc1ccccc1/C=C/CN1CC2CCCN2C[C@H]1C (some centres undefined) ?
Tg IFNy HTS: -79*

What do the screens show for `CC(C)Cc1ccc(S(=O)(=O)N2CCC3(CC2)NCCN=C3NCc2ccc3c(c2)OCO3)cc1`?
Tg IFNy HTS: -37

Results for Cc1ccc(CC(=O)NCc2ccc(-c3[nH]ncc3C(=O)N(C)C)cc2)cc1 ?
Tg IFNy HTS: 10

Results for CCCCC1CCCN1C(=O)c1ccc(O)c(OC)c1 (centres undefined) ?
Tg IFNy HTS: 7

What do the screens show for `Cc1noc(C)c1S(=O)(=O)N1CCNCC(Cc2cc(N(C)C)ncn2)C1` (centres undefined)?
Tg IFNy HTS: -14

What do the screens show for `COC(=O)c1ccc(N2CCC(O)CC2)c(N)c1`?
Tg IFNy HTS: 61

What do the screens show for `Cn1cccc1C(=O)N1CCC2(CC1)CN(CC1CC1)C(=O)CO2`?
Tg IFNy HTS: -46

Results for CO[C@H]1CN(C)C(=O)c2cc(NC(=O)c3ccc(Oc4ccccc4)cc3)ccc2OC[C@H](C)NC[C@H]1C ?
Tg IFNy HTS: -98*

What do the screens show for `CC(C)[C@@H]1C[C@H](C(F)(F)F)n2nc(C(=O)N3CCCC(CN(C)C)C3)cc2N1` (some centres undefined)?
Tg IFNy HTS: -2

What do the screens show for `CC(C)N(C(=O)c1ccccc1-c1ccccc1C(=O)N(C(C)C)C(C)C)C(C)C`?
Tg IFNy HTS: -87*

What do the screens show for `CC(C)NC(=O)N1CCC[C@@]2(C(=O)N(C)C)CN(c3ccccn3)C[C@H]2C1`?
Tg IFNy HTS: 4

How did COc1ccc(-c2nc(C)c(CCNC(=O)c3cccs3)s2)cc1 do in these assays?
Tg IFNy HTS: inactive

What do the screens show for `COc1ccc(C(=O)C2CCCN(C(=O)CCc3nc4ccccc4s3)C2)c(C)c1` (centres undefined)?
Tg IFNy HTS: -14

Results for CC(C)(C)c1ccc2c(c1)OCCOCCOCCOCCO2 ?
Tg IFNy HTS: -21

What do the screens show for `Clc1ccc(CO/N=C(\Cn2ccnc2)c2ccc(Cl)cc2Cl)c(Cl)c1`?
Tg IFNy HTS: -83*!

How did Fc1ccc([C@@H]2CCNC[C@H]2COc2ccc3c(c2)OCO3)cc1 do in these assays?
Tg IFNy HTS: -35

How did O=C(NCCSCc1ccco1)Nc1ccc(OCc2ccccc2)cc1 do in these assays?
Tg IFNy HTS: -4

Results for CCN1c2cc(C)ccc2-n2cccc2C12CCN(C(=O)NC1CCCCC1)CC2 ?
Tg IFNy HTS: -60

What do the screens show for `CNC(=O)c1ccccc1Nc1nc(Nc2ccc3c(c2OC)CCC[C@H](N2CCN(CCO)CC2)C3)ncc1Cl`?
Tg IFNy HTS: -75*

What do the screens show for `COc1ccc(-c2cccc3c(C(N)=O)cccc23)cn1`?
Tg IFNy HTS: 14

How did COCCC(=O)N1CCC2(CCOC2)C1 (centres undefined) do in these assays?
Tg IFNy HTS: -16

What do the screens show for `COC(=O)c1ccc2c(C(=Nc3ccc(N(C)C(=O)CN4CCN(C)CC4)cc3)c3ccccc3)c(O)[nH]c2c1`?
Tg IFNy HTS: -78*

How did COc1ccc(-c2nnc(-c3nc(Nc4cc(C)cc(C)c4)c4ccccc4n3)o2)cc1 do in these assays?
Tg IFNy HTS: -101*

Results for COc1cc(NC(C)CCCN)c2ncccc2c1 (centres undefined) ?
Tg IFNy HTS: 28

Results for Cc1oc(C2CCN(S(=O)(=O)c3ccc(F)cc3)CC2)nc1C(=O)N1CCCC1 ?
Tg IFNy HTS: -29

How did COc1cc(NC(=O)N2CCc3nc(-c4ccc(C)cc4)sc3C2)cc(OC)c1 do in these assays?
Tg IFNy HTS: 31

What do the screens show for `Nc1ncnc2c1ncn2C1CCCO1` (centres undefined)?
Tg IFNy HTS: 16

What do the screens show for `CC(C)CN1CC(C(=O)NCc2csc(N(C)C)n2)CC1=O` (centres undefined)?
Tg IFNy HTS: 3

What do the screens show for `CN(C)CC1(O)CCCN(S(=O)(=O)N(C)Cc2ccccc2)CC1` (centres undefined)?
Tg IFNy HTS: -78*

How did COC1COC2(CCN(C(=O)C3CC(F)(F)C3)CC2)C1 (centres undefined) do in these assays?
Tg IFNy HTS: 34

How did COCC(C)NC(=O)c1sc2ccccc2c1Cl (centres undefined) do in these assays?
Tg IFNy HTS: 40

Results for CN(C)CCN1CCO[C@H]2CN(C(=O)c3cccn3C)C[C@@H]21 ?
Tg IFNy HTS: 11

How did COc1ccc(C(=O)Nc2cccc(-c3nc4ccccc4[nH]3)c2)cc1 do in these assays?
Tg IFNy HTS: -53

Results for c1ccc(N2CCC3(CC2)CN(c2ncccn2)CCO3)nc1 ?
Tg IFNy HTS: -11

What do the screens show for `Cc1cc(C)n(Cc2nc(-c3ccc(NC(=O)CCc4ccccc4)cc3)oc2C)n1`?
Tg IFNy HTS: -69

What do the screens show for `CCCCN(CC)S(=O)(=O)c1ccc2[nH]c(=O)ccc2c1`?
Tg IFNy HTS: 73

How did O=C(CCn1ccccc1=O)N1CC[C@@H](c2ccc3c(c2)OCO3)[C@H](O)C1 do in these assays?
Tg IFNy HTS: 1

Compound activity: PubChem, Broad Institute
